NPC1 prom act = activates the NPC1 promoter; Potency, µM (top dose mostly 9.22 µM), for inactives: at the highest dose activation, actives largely listed as activators; Huh7 NPC1 promoter luciferase reporter, 24 h; AID 485313; 320,000 tested, 2.4% active; also: % of control where 0% means no effect; nearly all actives have a fitted effect of over 60% in size
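Compounds in DMSO were transferred onto Huh7 NPC1-luciferase reporter cells pre-incubated 2 h; after 24 h at 37 °C, Amplite reagent was dispensed and luminescence recorded 10 min later.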
FLuc counter = inhibits or activates purified firefly luciferase, miR-21 counter-screen; P08659; purified FLuc, Km substrates, luminescence inhibition; Potency, µM (titrated, usually from 57.5 µM), without a hit: top-dose activity change, negative = inhibition, actives largely listed as inhibitors; 360,000 tested, 6.9% active;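 also: plate controls were vehicle for no effect and reference inhibitor for full effect; nearly all actives have a fitted effect of over 55% in size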
Target sequence (P08659 whole entry, looked up): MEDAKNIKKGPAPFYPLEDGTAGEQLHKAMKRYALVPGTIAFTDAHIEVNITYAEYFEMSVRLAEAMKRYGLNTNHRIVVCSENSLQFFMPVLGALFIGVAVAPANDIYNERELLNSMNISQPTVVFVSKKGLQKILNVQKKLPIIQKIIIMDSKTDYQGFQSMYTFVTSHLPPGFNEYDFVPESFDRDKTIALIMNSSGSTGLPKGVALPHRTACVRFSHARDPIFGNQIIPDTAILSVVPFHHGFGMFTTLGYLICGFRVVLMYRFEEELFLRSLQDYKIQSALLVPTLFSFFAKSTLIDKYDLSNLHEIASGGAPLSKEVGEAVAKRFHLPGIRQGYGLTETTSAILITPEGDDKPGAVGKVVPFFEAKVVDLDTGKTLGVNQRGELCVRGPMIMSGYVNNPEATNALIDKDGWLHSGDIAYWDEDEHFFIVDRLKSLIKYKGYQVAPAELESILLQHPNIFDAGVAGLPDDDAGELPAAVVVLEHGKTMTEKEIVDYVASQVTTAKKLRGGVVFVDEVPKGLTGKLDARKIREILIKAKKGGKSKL
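Purified P. pyralis luciferase (10nM final) with 10uM D-luciferin and 10uM ATP (Km levels) in 50mM Tris acetate pH 7.5, 10mM Mg acetate, 0.01% Tween-20, 0.05% BSA; qHTS 6-point titration, ~60 µM downward; luminescence read.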
Rab9 promoter act = Rab9 promoter activation; Huh7 Rab9 promoter-luciferase reporter, luminescence, 24 h; Potency, µM (doses to about 9.22 µM), inactives show top-dose activation, negative = inhibition, hits mostly activators; 320,000 tested, 2.8% active; also: % of control where 0% means no effect; nearly all actives have a fitted effect of over 60% in size
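Promoter activation is measured as luciferase luminescence in Huh7 cells stably transfected with a Rab9 promoter–luciferase construct, following 24 h compound exposure at 37 °C and 10 min reagent incubation at ambient temperature.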
ELG1 genotoxic = induces genotoxicity in HEK293T cells with luciferase-tagged ELG1; Potency, µM (top dose mostly 46 µM), inactives show at the top dose activity change, positive = activation, usual class: activators; 330,000 tested, 1.3% active; AID 504466; HEK293T ELG1-luciferase reporter, luminescence, 16 h; also: % of control where 0% means no effect; nearly all actives have a fitted effect of over 60% in size
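HEK293T cells expressing luciferase-tagged ELG1 were exposed to compound or DMSO vehicle for 16 hr at 37 °C and 5% CO2. Luciferase activity was then measured with ONE-Glo after 30 min at room temperature.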
SMN2 splice enh = SMN2 splice variant enhancement; AID 1458; HEK293 SMN2-luciferase splicing reporter, luminescence, 30-36 h; Potency, µM (titrated, usually from 46.1 µM), for the others: at the top dose activity change, positive = activation, most hits filed as activators; 210,000 tested, 2.8% active; also: % of control where 0% means no effect; nearly all actives have a fitted effect of over 55% in size
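HEK293 cells carry an SMN2 minigene-luciferase reporter in which exon 7 inclusion puts luciferase in frame. Cells were seeded at 2000 cells/well, attached for 10-12 hours, then exposed to compounds for 30-36 hours at 37C before ONE-Glo luminescence.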
Starred values were filed as active, the others as inactive; ? = inconclusive; / = not tested or not shown; [ ] = dose if it differs, or a comment. Sampled rows, rich in hits. Any-hit rate of the full collection: about 7.4%. Calls follow the shape of the dose curve; as a rule, active = well fitted curve in the direction sought with a large enough effect; inconclusive = small, poorly fitted or top-dose-only effect, or another doubt; inactive = no such curve, though single readings can be large; an effect the other way counts as inactive or inconclusive. Potency is read from the fitted curve at half-maximal effect.

SMILES	NPC1 prom act	FLuc counter	Rab9 promoter act	ELG1 genotoxic	SMN2 splice enh
O=C(Nc1ccc2c(c1)OCCO2)C1CC(c2ccccc2Cl)=NO1 (configuration not stated)	4µM*	19µM*	4µM*	6%	/
CCCCC(CC)COCCCN (configuration not stated)	/	/	/	/	1%
O=C(N/N=C/c1cn(-c2ccccc2)nc1-c1cccs1)c1ccncc1	0%	11µM*	-2%	-2%	2%
CCN(CC)c1ccc(C(=O)NN)cc1	-3%	-4%	-2%	10%	-5%
Cn1c(=O)n(C)c2cc(NC(=O)CSc3nc4ccccc4c(=O)[nH]3)ccc21	0%	?	6%	?	/
CCCN1CCc2c(sc(NC(=O)CCS(=O)(=O)c3ccccc3)c2C(=O)OC)C1	-2%	4%	-12%	-5%	/
COc1ccc(OCC(O)Cn2c(N)nc3c2c(=O)[nH]c(=O)n3C)cc1 (configuration not stated)	1%	-2%	1%	1%	/
COc1cccc(OC)c1C(=O)Nc1cccc(-c2ccc3nncn3n2)c1	-7%	-1%	-10%	17%	26%
CCOc1ccc(C(=O)NCc2nc(-c3ccc(Cl)cc3)no2)cc1OCC	/	2%	/	/	4%
CC1(N)CCC(C(C)(C)N)CC1 (configuration not stated)	/	/	/	/	0%
COC(=O)Cc1ccc(NC(=S)N2CCCC(CO)C2)cc1 (configuration not stated)	?	0.85µM*	?	?	/
COc1cc(SC)ccc1C(=O)Nc1ccc(S(=O)(=O)N2CCCC2)cc1	0%	-7%	-4%	18%	-20%
C/C(=N\NC(=O)c1ccccc1F)c1cccc(NC(=O)c2ccccc2)c1	24%	2.7µM*	11%	?	/
COc1ccc(S(=O)(=O)N2CCN(C(=O)c3ccc4ccccc4n3)CC2)cc1	-5%	0%	2%	1%	/
O=C(CCC(=O)c1ccc(F)cc1)NCC1(N2CCCCC2)CCCCC1	-3%	-2%	0%	-2%	/
CC(=Nc1ccccc1O)c1sc2ccccc2c1O	6%	9.5µM*	?	?	/
Cc1c(CC(=O)N2CCC(C(=O)O)CC2)c(=O)oc2cc3c(cc12)CCC1(CCCCC1)O3	-3%	12µM*	3%	8%	/
Cc1cccc(C(=O)Nc2cccc(C(=O)N/N=C/c3cccc(C)n3)c2)c1	1%	17µM*	2%	-1%	/
Cc1ccc2cc3cc(C(=O)NC4CCCCC4)oc3nc2c1	?	?	?	-4%	/
CCCCOc1ccc(C(=O)Nc2ccc(S(=O)(=O)Nc3onc(C)c3C)cc2)cc1	-7%	17µM*	-6%	0%	/
O=C(Nc1ccccc1)OC1CC2CC1C1CCCC21 (configuration not stated)	?	7.6µM*	2.5µM*	?	/
C/C(=N\NC(=O)c1cc(-c2cccc([N+](=O)[O-])c2)n[nH]1)c1ccccc1O	-2%	4%	-6%	6%	-80%
COc1ccc(Nc2ncnc3c2cnn3-c2cccc(C)c2)cc1OC	-1%	-1%	-1%	0%	/
O=C(O)c1nc2ccccc2nc1C(=O)O	-2%	21µM*	-1%	?	?
CCc1ccccc1NC(=O)C1CCCN(c2nnc(-n3c(C)ccc3C)s2)C1 (configuration not stated)	/	-3%	/	/	-6%
SMILES	NPC1 prom act	FLuc counter	Rab9 promoter act	ELG1 genotoxic	SMN2 splice enh
O=C(Nc1ccc(F)cc1F)c1cc2nc3c(c(C(F)(F)F)n2n1)CCCC3	1.1µM*	0.6µM*	0.56µM*	?	17%
CCOc1ccc(/C=C/C(=O)Oc2ccc(OC)cc2)cc1	-1%	?	2%	3%	/
O=C(Nc1ccc(OC(F)F)c(Cl)c1)Nc1ccc2c(c1)OCO2	18%	?	6%	-3%	-12%
CN(c1ccccc1)c1ccc(/C=N/N2CCOCC2)cc1	1.8µM*	1.7µM*	1.3µM*	18µM*	7.9µM*
Oc1ccc(-c2nccc(-c3ccccn3)n2)cc1	?	17µM*	?	?	/
Cc1cc(Cl)cc2sc(NC(=O)C3CC3)nc12	14%	1%	4%	-1%	/
COc1cc(/C=C/C(=O)Nc2ccc3nc4n(c(=O)c3c2)CCCC4)cc(OC)c1OC	-11%	-9%	-7%	-6%	/
Cc1ccc(NC(=O)c2ccccc2)cc1	2µM*	6µM*	2.2µM*	?	14µM*
COc1ccc(-c2coc3c2c(C)cc2oc(=O)c(CC(=O)O)c(C)c23)cc1	/	7.6µM*	/	/	16%
O=C(N/N=C/C(Cl)=C/c1ccccc1)c1cnccn1	17%	12µM*	21%	17%	14%
